Laboratory results taken from PubChem BioAssay (NCI).
This is part of a sample that, as a whole, favours compounds with a hit. Of some 83,000 tested, about 20% had one in any assay.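 Growth was measured after 48 h exposure to one concentration of compound in 96-well plates. Values under 10 count as active.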 Values without a mark were called inactive. Calls of active or inactive are those of the source.

How the values were obtained:
Test in all cases: NCI-60 one-dose screen, 48 h (100 = growth as untreated, 0 = no growth, -100 = all killed)
Settings in all cases: 10 µM unless noted
DU-145 prostate = tested on: DU-145 prostate
K-562 leukemia = tested on: K-562 leukemia
MALME-3M melanoma = tested on: MALME-3M melanoma
MDA-MB-231 breast = tested on: MDA-MB-231 breast
RXF 393 renal = tested on: RXF 393 renal
SF-268 CNS = tested on: SF-268 CNS
SF-295 CNS = tested on: SF-295 CNS
SF-539 CNS = tested on: SF-539 CNS
UACC-257 melanoma = tested on: UACC-257 melanoma
M14 melanoma = tested on: M14 melanoma
HCT-15 colon = tested on: HCT-15 colon
HT29 colon = tested on: HT29 colon
SNB-75 CNS = tested on: SNB-75 CNS
SNB-19 CNS = tested on: SNB-19 CNS
U251 CNS = tested on: U251 CNS
PC-3 prostate = tested on: PC-3 prostate
SK-MEL-5 melanoma = tested on: SK-MEL-5 melanoma
UACC-62 melanoma = tested on: UACC-62 melanoma
LOX IMVI melanoma = tested on: LOX IMVI melanoma
SK-MEL-28 melanoma = tested on: SK-MEL-28 melanoma

Compound	growth (DU-145 prostate)	growth (K-562 leukemia)	growth (MALME-3M melanoma)	growth (MDA-MB-231 breast)	growth (RXF 393 renal)	growth (SF-268 CNS)	growth (SF-295 CNS)	growth (SF-539 CNS)	growth (UACC-257 melanoma)	growth (M14 melanoma)	growth (HCT-15 colon)	growth (HT29 colon)	growth (SNB-75 CNS)	growth (SNB-19 CNS)	growth (U251 CNS)	growth (PC-3 prostate)	growth (SK-MEL-5 melanoma)	growth (UACC-62 melanoma)	growth (LOX IMVI melanoma)	growth (SK-MEL-28 melanoma)
Cc1ccc(-c2cc(-c3ccc(C)cc3)nc(NCCNc3ccnc4cc(Cl)ccc34)n2)cc1	-26.4% (active)	-14.4% (active)	-81.4% (active)	-89.1% (active)	-70.4% (active)	-21.9% (active)	-76.3% (active)	-80.6% (active)	-60.9% (active)	-88.8% (active)	-84.9% (active)	-36% (active)	-30.2% (active)	16.8%	-84.4% (active)	-22.8% (active)	-93.1% (active)	-79.9% (active)	-92.3% (active)	-83.6% (active)
CCOC(=O)c1c[nH]n2c(=S)ncnc12	108%	106%	109%	109%	113%	98.5%	109%	105%	102%	103%	102%	100%	90.7%	96.1%	102%	117%	105%	97.5%	96.4%	108%
O=C(O)c1ccccc1C(F)(F)F	102%	102%	103%	95.3%	102%	96.3%	95.6%	93.7%	-1.89% (active)	93.4%	104%	107%	77.1%	99.1%	96.5%	99.7%	105%	95%	81.2%	121%
Cc1ccc(-c2cc(-c3ccc(C)cc3)nc(N3CCN(CCNc4ccnc5cc(Cl)ccc45)CC3)n2)cc1	21.5%	27.7%	-45.9% (active)	18.6%	-14.5% (active)	28.2%	94.9%	7.85% (active)	40.8%	-2.46% (active)	42.1%	11.9%	-21.1% (active)	38.7%	35.7%	44.6%	38.5%	12.2%	6.97% (active)	14.6%
Cc1ccc(S(=O)(=O)Oc2ccc(Br)cc2Br)cc1	78.1%	18.5%	92%	85%	87.9%	76.5%	69.3%	81.6%	81.4%	78.8%	48.5%	34.5%	64.8%	75.7%	48.5%	79.4%	77.9%	63.8%	52.3%	92.8%
Nn1c(Nc2ccc(S(=O)(=O)Nc3ncccn3)cc2)nnc(/C=C/c2c(O)ccc3ccccc23)c1=O	99.7%	85.2%	94.2%	71.4%	106%	84.7%	100%	102%	94.4%	97.5%	91.3%	105%	92.2%	96.8%	85.8%	75.4%	88.2%	84.3%	84.3%	112%
O=C(Nc1cc(F)cc2cccnc12)c1cnc(N2CCNCC2)cn1	75.2%	19.8%	59.6%	71.8%	54.1%	77.4%	89.3%	85.5%	88%	86.1%	40.5%	36.8%	82.7%	87.7%	63.6%	63%	91.1%	101%	65.8%	97.4%
CC1(C)OC2[C@@H](CNC(=O)NC(=O)NC(=O)CI)O[C@@H](n3cnc4c(NC(=O)Nc5ccccc5)ncnc43)[C@H]2O1 (stereo not given in full)	105%	4.48% (active)	-61.1% (active)	58.4%	54.9%	73.4%	84.6%	27.2%	94.7%	69.4%	17.2%	9.35% (active)	80.5%	94.6%	95.5%	68.3%	103%	93.8%	-79.4% (active)	97.8%
Oc1c(CNCCNCc2cc(Cl)cc(Cc3ccccc3)c2O)cc(Cl)cc1Cc1ccccc1	24.2%	13.2%	8.23% (active)	36.2%	17.6%	18.6%	0.247% (active)	2.22% (active)	16%	2.36% (active)	25.7%	30.6%	28.4%	2.51% (active)	17%	40.9%	-13.2% (active)	-11.5% (active)	4.57% (active)	19.5%
Nc1nc(Nc2ccccc2)c2ncn(Cc3cc4c(cc3Br)OCO4)c2n1	18.2%	10.2%	74.7%	-5.1% (active)	22.9%	23.8%	14%	1.84% (active)	58.3%	15.7%	6.74% (active)	-34% (active)	18.8%	17.3%	3.29% (active)	16.2%	-6.17% (active)	33.6%	12.9%	52%
COc1ccc(C(=O)CSc2nccc(Nc3ccc(C(=O)O)cc3)n2)cc1	107%	115%	93%	102%	99%	96.6%	104%	99.9%	96.6%	92.1%	100%	104%	102%	101%	98%	102%	93.6%	89.7%	101%	100%
O=c1[nH]c2cc(Cl)c(Cl)cc2n2cc3ncccc3c12	100%	65.5%	128%	89.4%	112%	95.1%	58.5%	112%	97.8%	101%	85.9%	67.9%	67.2%	86.8%	72.6%	72.8%	84.8%	57.8%	81.6%	120%
CCOc1cc(/C=N\NC(=O)N/N=C/c2ccc(O)c(OCC)c2)ccc1O	14.9%	10.6%	60.2%	51.5%	24.9%	45.7%	18%	-9.06% (active)	61.9%	19.3%	28.7%	27.6%	0.378% (active)	39.8%	33.7%	33%	11.5%	26.2%	42.6%	52.3%
Cc1cc(C)nc(SCC(=O)Nc2cccc(N=Cc3ccccc3O)c2)n1	104%	96.2%	101%	89.5%	101%	98.7%	102%	100%	103%	98.2%	105%	101%	81.9%	93%	94.9%	90.3%	103%	94.1%	103%	106%
CCOC(=O)c1c[nH]c2cc(OCC3CC3)c(OCC3CC3)cc2c1=O	102%	121%	106%	119%	114%	109%	103%	105%	115%	115%	104%	111%	114%	117%	119%	95.1%	112%	104%	113%	110%
